Experimental data published in PubChem BioAssay (NCATS).
Values joined by “and” are separate entries in the source; they are usually repeats but may differ in a detail not shown here. Equal entries are not always repeated. A number with no mark means an inactive call. Results filed as inconclusive are left out. Entries that show only a call come without a potency. Active and inactive are the calls of the source. The call rests on the fitted dose curve; in most records, active means well fitted curve in the direction sought with a large enough effect; inconclusive means small, poorly fitted or top-dose-only effect, or another doubt; inactive means no such curve, though single readings can be large; an effect the other way counts as inactive or inconclusive.

Key:
[1] = target: Cytochrome P450 2C9 (Homo sapiens) (UniProt P11712); assay: qHTS Assay for Inhibitors and Substrates of Cytochrome P450 2C9 (AID 883); further: nearly all actives have a fitted effect of over 60% in size; further: potency means the concentration at half of the fitted maximal effect
How it was run: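 Luminescent read-out of deoxyluciferin hydroxylation, normalized to 57uM sulphaphenazole (AC100). Reaction: 10nM enzyme, 100uM Luciferin-H (equal to KM), 25mM KPO4, 10 min compound preincubation, then 60 min with NADPH regeneration, both at 37C.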

[2] = target: Cytochrome P450 3A4 (Homo sapiens) (UniProt P08684); assay: qHTS Assay for Inhibitors and Substrates of Cytochrome P450 3A4 (AID 884); further: nearly all actives have a fitted effect of over 50% in size; further: potency means the concentration at half of the fitted maximal effect; on activity change, negative = inhibition: series mostly up to about 57 µM
How it was run: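 Luminescent readout of luciferin produced by CYP3A4 (20 nM) dealkylation of Luciferin-PPXE, 25 uM (its KM). NADPH-driven reaction ran 60 min at RT after 10 min compound preincubation; data scaled to 57 uM ketoconazole as 100% inhibition.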

[3] = target: Cytochrome P450 2D6 (Homo sapiens) (UniProt P10635); assay: qHTS Assay for Inhibitors and Substrates of Cytochrome P450 2D6 (AID 891);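 further: luciferin methyl ether substrate demethylated by CYP2D6 with NADPH regeneration; nearly all actives have a fitted effect of over 60% in size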
How it was run: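 Luminescent read-out of luciferin formed by 5 nM human CYP2D6 demethylating 30 uM Luciferin-ME EGE (Km level) over 60 min at room temperature after NADPH regeneration addition. Data normalized to full inhibition by 1.43 uM quinidine.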

[4] = target: Cytochrome P450 2C19 (Homo sapiens) (UniProt P33261); assay: qHTS Assay for Inhibitors and Substrates of Cytochrome P450 2C19 (AID 899); further: nearly all actives have a fitted effect of over 60% in size; further: potency means the concentration at half of the fitted maximal effect
How it was run: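 Luminescence readout of luciferin formed from 10uM Luciferin-H EGE (KM level) by 5 nM CYP2C19 in 50mM KPO4. 60 min NADPH-driven reaction at 37C after 10 min compound preincubation; data scaled to 57uM ketoconazole inhibition.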

[5] = target: Cytochrome P450 3A4 (Homo sapiens) (UniProt P08684); assay: qHTS Assay for Activators of Cytochrome P450 3A4 (AID 885); further: nearly all actives have a fitted effect of over 65% in size
How it was run: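 CYP3A4 activity: Luciferin-PPXE O-dealkylation, 25uM substrate, 200mM KPO4, RT throughout. Read-out is luciferase luminescence; higher values reflect activation.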

Chain of Cytochrome P450 2C9 (Homo sapiens) (P11712 whole entry, looked up): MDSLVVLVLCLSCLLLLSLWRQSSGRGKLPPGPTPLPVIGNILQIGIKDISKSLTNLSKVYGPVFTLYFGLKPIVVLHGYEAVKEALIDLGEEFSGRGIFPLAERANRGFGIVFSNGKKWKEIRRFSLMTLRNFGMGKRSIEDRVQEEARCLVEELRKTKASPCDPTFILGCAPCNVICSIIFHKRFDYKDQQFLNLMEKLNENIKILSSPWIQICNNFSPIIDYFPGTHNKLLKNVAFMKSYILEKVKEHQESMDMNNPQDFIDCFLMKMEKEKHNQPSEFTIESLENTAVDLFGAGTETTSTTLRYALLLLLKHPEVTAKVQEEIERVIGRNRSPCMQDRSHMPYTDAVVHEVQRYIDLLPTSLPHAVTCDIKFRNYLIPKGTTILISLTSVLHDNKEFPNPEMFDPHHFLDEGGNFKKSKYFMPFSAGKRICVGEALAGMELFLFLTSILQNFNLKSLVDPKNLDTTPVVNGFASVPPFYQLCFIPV
Chain of Cytochrome P450 2C19 (Homo sapiens) (P33261 whole entry, looked up): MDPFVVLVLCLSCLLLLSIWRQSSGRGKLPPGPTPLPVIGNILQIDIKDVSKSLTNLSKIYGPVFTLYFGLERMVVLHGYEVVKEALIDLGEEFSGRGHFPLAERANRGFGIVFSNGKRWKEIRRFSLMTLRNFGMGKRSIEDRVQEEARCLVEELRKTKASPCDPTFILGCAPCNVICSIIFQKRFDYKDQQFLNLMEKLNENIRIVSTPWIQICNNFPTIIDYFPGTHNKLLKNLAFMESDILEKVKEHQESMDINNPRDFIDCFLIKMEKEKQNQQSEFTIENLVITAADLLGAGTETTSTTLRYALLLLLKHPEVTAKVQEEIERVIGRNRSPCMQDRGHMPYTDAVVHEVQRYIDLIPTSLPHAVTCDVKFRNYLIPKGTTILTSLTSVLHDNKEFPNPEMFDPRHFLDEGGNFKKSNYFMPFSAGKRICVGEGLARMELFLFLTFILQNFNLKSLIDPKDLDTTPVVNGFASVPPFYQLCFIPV
Chain of Cytochrome P450 3A4 (Homo sapiens) (P08684 whole entry, looked up): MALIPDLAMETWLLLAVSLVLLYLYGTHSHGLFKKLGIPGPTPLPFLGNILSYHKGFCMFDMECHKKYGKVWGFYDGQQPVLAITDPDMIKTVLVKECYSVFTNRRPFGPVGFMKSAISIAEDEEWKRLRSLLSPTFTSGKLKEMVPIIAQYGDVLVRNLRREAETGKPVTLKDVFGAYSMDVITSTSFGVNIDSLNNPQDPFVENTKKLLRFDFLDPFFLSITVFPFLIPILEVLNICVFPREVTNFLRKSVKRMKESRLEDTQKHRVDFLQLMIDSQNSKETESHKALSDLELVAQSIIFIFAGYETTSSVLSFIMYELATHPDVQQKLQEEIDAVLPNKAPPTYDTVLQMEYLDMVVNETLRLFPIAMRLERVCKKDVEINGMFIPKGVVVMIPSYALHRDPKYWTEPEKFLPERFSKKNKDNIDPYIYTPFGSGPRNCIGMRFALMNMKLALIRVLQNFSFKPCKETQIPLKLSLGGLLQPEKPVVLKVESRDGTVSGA
Chain of Cytochrome P450 2D6 (Homo sapiens) (P10635 whole entry, looked up): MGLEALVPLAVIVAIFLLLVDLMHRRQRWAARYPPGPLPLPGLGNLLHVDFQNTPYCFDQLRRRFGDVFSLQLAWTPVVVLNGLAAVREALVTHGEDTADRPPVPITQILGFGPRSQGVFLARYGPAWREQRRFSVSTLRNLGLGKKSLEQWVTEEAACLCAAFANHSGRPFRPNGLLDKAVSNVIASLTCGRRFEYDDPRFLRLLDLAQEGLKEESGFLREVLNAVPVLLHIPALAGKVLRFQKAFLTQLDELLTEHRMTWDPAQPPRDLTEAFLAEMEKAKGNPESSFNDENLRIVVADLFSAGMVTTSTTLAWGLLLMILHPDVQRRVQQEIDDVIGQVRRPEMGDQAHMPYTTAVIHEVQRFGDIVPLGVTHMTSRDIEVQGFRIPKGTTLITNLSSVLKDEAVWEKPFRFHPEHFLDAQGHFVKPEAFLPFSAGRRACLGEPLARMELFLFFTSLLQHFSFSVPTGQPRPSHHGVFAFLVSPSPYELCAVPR

| Compound | Potency [1] | activity change, negative = inhibition [2] | Potency [3] | Potency [4] | Potency [2] | activity change, positive = activation [5] |
| --- | --- | --- | --- | --- | --- | --- |
| CC(=O)c1ccc(C2C=CC(Oc3ccc(-c4ccccc4)cc3)C(CO)O2)cc1 (stereo not given) | 3980 nM (active) | 0.0168% [at 11.4 µM] | inactive | – | – | – |
| CCN1C(C)=C(C(=O)OC)C(c2ccccc2)N2C(=O)[C@@]3(C(=O)OC)O[C@@]12C1C(=O)N(c2ccccc2)C(=O)C13 (stereo not given in full) | inactive | -20.6% [at 11.4 µM] | inactive | inactive | – | – |
| CC(=O)OCC1OC(C#Cc2ccccc2)C=CC1O (stereo not given) | inactive | -14.6% [at 11.4 µM] | inactive | inactive | – | – |
| CCOC(=O)OCC1C=C[C@H](c2cc(-c3ccccc3)ccc2O)C(c2ccc(C(C)=O)cc2)O1 (stereo not given in full) | 316 nM (active) | – | – | 3160 nM (active) | 3160 nM (active) | -86.1% [at 11.4 µM] |
| COC(=O)C/C=C/C(C)C(OC)c1ccccc1Br (stereo not given) | inactive | -5.95% [at 11.4 µM] | inactive | inactive | – | – |
| CC12CC3OS(=O)OC3CC3C4C(C(OCc5ccccc5)C31)C42 (stereo not given) | inactive | -26.1% [at 11.4 µM] | inactive | – | – | – |
| CC(=O)OCC1OC(C#CC2=CCCCC2)C=CC1OC(C)=O (stereo not given) | inactive | -27.5% [at 11.4 µM] | inactive | – | – | – |
| COC(=O)NC(c1ccccc1)[C@]1(C(C)=O)CCCC1=O (stereo not given in full) | inactive | -20.1% [at 11.4 µM] | inactive | inactive | – | – |
| C=CCc1cccc(C2NC(C(=O)O)CCC2C)c1 (stereo not given) | inactive | -20.1% [at 11.4 µM] | inactive | inactive | – | – |
| COC(=O)/C=C/C1c2ccccc2C(OC)C1C (stereo not given) | inactive | -4.29% [at 11.4 µM] | inactive | inactive | – | – |
| COC(=O)NC(c1cccc(F)c1)[C@]1(C(C)=O)CCCC1=O (stereo not given in full) | inactive | -13.9% [at 11.4 µM] | inactive | – | – | – |
| COC(=O)NC(/C=C/c1ccco1)[C@@]1(C(=O)OC)CCCC1=O (stereo not given in full) | inactive | 2.43% [at 11.4 µM] | inactive | – | – | – |
| COc1ccc(O[C@H]2C=C[C@@H](c3ccccc3)O[C@H]2COC(=O)CC/C(C)=N\OC[C@@H](O)[C@H]2O[C@H]3OC(C)(C)O[C@H]3[C@@H]2O)cc1 | 1580 nM (active) | – | – | 5 nM (active) | 3980 nM (active) | -92.2% [at 11.4 µM] |
| CCOC(=O)OCC1OC(C#CC(C)(C)C)C=CC1OC(=O)OCC (stereo not given) | inactive | -18.5% [at 11.4 µM] | inactive | 2510 nM (active) | – | – |
| OCC1OC(c2ccccc2)C=CC1Oc1ccc(C2CCCC2)cc1 (stereo not given) | inactive | -14.3% [at 11.4 µM] | inactive | inactive | – | – |
| CC1CCC2C(=O)N3C(CCC(C)[C@@H]3c3ccc(-c4ccco4)cc3)C(=O)N2C1c1cccc(N2CCCC2=O)c1 (stereo not given in full) | inactive | 13.4% [at 11.4 µM] | inactive | – | – | – |
| O=C1C=CC2(OCCCO2)C(Br)=C1 | inactive | -14% [at 11.4 µM] | inactive | inactive | – | – |
| Cc1cc(=O)oc2cc(OC3C=CC(C#CC(C)(C)C)OC3CO)ccc12 (stereo not given) | inactive | -2.04% [at 11.4 µM] | inactive | inactive | – | – |
| CC(=O)OCC1OC(C#CC(C)(C)C)C=CC1OC(C)=O (stereo not given) | inactive | -15.4% [at 11.4 µM] and -10.3% [at 11.4 µM] | inactive | – | – | – |
| C=CCC1(c2ccccc2)Oc2ccc(C)cc2-c2nc3cc(Cl)c(Cl)cc3nc21 (stereo not given) | inactive | -28.2% [at 11.4 µM] | inactive | – | – | – |
| CC(O)CCCCCCC/C=C/C=C/C(N)=O (stereo not given) | inactive | -10.1% [at 11.4 µM] | inactive | inactive | – | – |
| CC1CCC(C(=O)O)NC1c1ccc(-c2ccco2)cc1 (stereo not given) | inactive | -4.5% [at 11.4 µM] | inactive | inactive | – | – |
| CC1(C)OC(C(O)(c2cc(C(F)(F)F)cc(C(F)(F)F)c2)c2cc(C(F)(F)F)cc(C(F)(F)F)c2)C(C(O)(c2cc(C(F)(F)F)cc(C(F)(F)F)c2)c2cc(C(F)(F)F)cc(C(F)(F)F)c2)O1 (stereo not given) | inactive | -21% [at 11.4 µM] | inactive | inactive | – | – |
| C=CCC1C=CC(OC(=O)OCC)C(COC(=O)OCC)O1 (stereo not given) | inactive | -26.9% [at 11.4 µM] | inactive | 794 nM (active) | – | – |
| CC1(C)OC(C(O)(c2cc(F)c(F)c(F)c2)c2cc(F)c(F)c(F)c2)C(C(O)(c2cc(F)c(F)c(F)c2)c2cc(F)c(F)c(F)c2)O1 (stereo not given) | inactive | -15% [at 11.4 µM] | inactive | inactive | – | – |
| COC(=O)NC(CC(C)=O)c1cccc(C(F)(F)F)c1 (stereo not given) | inactive | -14.1% [at 11.4 µM] | inactive | inactive | – | – |
| COC(=O)CC1=COC2OCC3=CC[C@@H]1C32 (stereo not given in full) | inactive | -15.8% [at 11.4 µM] | inactive | inactive | – | – |
